The text below walks through data of PubChem BioAssay.

A number with no mark means an inactive call. For some of these results: Measured potencies and affinities stand elsewhere. Calls of active or inactive are those of the source. Unless noted, no rule for the calls is given here.

Assay [1] is described as follows: antimalarial activity against Dd2 strain (AID 2302;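 active = growth inhibition above 50% at the single 2 µM test dose, taken to imply half-maximal potency below 2 µM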;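 also: 0% = DMSO untreated growth and 100% = chloroquine plus artemisinin killed control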). Particulars: P. falciparum Dd2 in RBCs, LDH growth readout, 72 h; at 2 µM; hits give high values.
Assay [2] is described as follows: human hepatoma cell viability loss – ATP luminescence, cytotoxicity control for P. falciparum antimalarial project, primary screen (AID 2303;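 active = inhibition above 50%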;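 also: 0% = DMSO wells and 100% = digitonin-killed cells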). Particulars: HepG2 viability, 24-48 h, at 10 µM, hits give high values.
Assay [3] has as its target L-lactate dehydrogenase (Plasmodium falciparum (isolate CDC / Honduras)) (UniProt Q27743). Kind of assay: PfLDH activity inhibition – cell lysate, 3D7 strain, counter-screen for P. falciparum growth inhibition project (AID 2304).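 Also: 0% = vehicle and 100% = reference inhibitor.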 Particulars: P. falciparum 3D7 crude extract, LDH APAD/NBT absorbance; at 2 µM; hits give high values. (The purpose of a counterscreen is to sort out artefacts and off-target activity.)

Assay [4] is described as follows: inhibition of 3D7 malaria parasite growth – strain 3D7 (AID 2306).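 Also: 0% = DMSO wells and 100% = chloroquine plus artemisinin control wells.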 Particulars: P. falciparum 3D7 erythrocytic growth, LDH absorbance, 72 h; at 2 µM; hits give high values.
Assay [5] deals with Calcium-dependent protein kinase 1 (Plasmodium falciparum (isolate 3D7)) (UniProt P62344). As to the kind of experiment: PfCDPK1 kinase inhibitors, biochemical, TCAMS library (AID 1159585; cut-off not given, nearly all actives have IC50 up to about 0.98 µM;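 also: inhibitors leave more ATP so luminescence rises with inhibition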). The settings on record: recombinant PfCDPK1, Kinase-Glo ATP depletion luminescence. On the technique in general: Kinase-Glo reads ATP consumption through a luciferase reaction.
In assay [6] the target is Plasmodium falciparum protein kinase 6 (PK6, PF3D7_1337100) (UniProt Q8IDW1). As to the kind of experiment: PfPK6 kinase inhibitors, biochemical, TCAMS library (AID 1159586). Particulars: recombinant PfPK6, Kinase-Glo ATP depletion luminescence.
Assay [7] deals with Protein kinase 7 (PK7), Plasmodium falciparum 3D7 (PF3D7_0213400) (UniProt Q7YTF7). As to the kind of experiment: inhibition of Plasmodium PK7 catalytic activity – biochemical, TCAMS antimalarial set, Kinase-Glo luminescence (AID 1159587). The settings on record: recombinant PfPK7, Kinase-Glo ATP depletion luminescence.
Assay [8] addresses Calcium-dependent protein kinase 4 (Plasmodium falciparum (isolate 3D7)) (UniProt Q8IBS5). Kind of assay: PfCDPK4 kinase inhibitors, biochemical, TCAMS library (AID 1159588; cut-off not given, nearly all actives have IC50 up to about 0.91 µM). Particulars: recombinant PfCDPK4, Kinase-Glo ATP depletion luminescence.

Chain of Calcium-dependent protein kinase 4 (Plasmodium falciparum (isolate 3D7)) (Q8IBS5 whole entry, looked up): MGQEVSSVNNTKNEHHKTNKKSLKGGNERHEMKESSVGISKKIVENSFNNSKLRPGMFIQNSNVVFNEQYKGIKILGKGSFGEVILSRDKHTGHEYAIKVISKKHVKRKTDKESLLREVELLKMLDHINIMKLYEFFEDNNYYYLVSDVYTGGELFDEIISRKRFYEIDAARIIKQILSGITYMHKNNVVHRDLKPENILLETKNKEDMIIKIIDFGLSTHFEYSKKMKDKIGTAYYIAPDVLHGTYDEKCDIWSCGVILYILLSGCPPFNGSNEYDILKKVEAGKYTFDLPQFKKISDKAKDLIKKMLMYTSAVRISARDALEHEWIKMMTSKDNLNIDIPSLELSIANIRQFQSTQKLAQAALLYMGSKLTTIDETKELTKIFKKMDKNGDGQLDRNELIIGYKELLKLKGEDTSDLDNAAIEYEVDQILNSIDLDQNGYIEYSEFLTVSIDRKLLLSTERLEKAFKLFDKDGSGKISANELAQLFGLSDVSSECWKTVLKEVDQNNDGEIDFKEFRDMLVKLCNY
Chain of Protein kinase 7 (PK7), Plasmodium falciparum 3D7 (PF3D7_0213400) (Q7YTF7 1-343): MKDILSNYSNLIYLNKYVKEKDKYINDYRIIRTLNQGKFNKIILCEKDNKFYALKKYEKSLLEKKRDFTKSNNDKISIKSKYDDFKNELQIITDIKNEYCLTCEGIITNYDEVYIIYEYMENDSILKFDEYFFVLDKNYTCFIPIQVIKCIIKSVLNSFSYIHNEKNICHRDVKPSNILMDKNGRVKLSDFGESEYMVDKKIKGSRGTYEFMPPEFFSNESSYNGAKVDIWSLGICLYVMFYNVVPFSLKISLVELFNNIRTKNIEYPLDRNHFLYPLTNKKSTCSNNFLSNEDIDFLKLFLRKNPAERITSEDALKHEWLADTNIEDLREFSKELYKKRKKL
Chain of Calcium-dependent protein kinase 1 (Plasmodium falciparum (isolate 3D7)) (P62344 whole entry, looked up): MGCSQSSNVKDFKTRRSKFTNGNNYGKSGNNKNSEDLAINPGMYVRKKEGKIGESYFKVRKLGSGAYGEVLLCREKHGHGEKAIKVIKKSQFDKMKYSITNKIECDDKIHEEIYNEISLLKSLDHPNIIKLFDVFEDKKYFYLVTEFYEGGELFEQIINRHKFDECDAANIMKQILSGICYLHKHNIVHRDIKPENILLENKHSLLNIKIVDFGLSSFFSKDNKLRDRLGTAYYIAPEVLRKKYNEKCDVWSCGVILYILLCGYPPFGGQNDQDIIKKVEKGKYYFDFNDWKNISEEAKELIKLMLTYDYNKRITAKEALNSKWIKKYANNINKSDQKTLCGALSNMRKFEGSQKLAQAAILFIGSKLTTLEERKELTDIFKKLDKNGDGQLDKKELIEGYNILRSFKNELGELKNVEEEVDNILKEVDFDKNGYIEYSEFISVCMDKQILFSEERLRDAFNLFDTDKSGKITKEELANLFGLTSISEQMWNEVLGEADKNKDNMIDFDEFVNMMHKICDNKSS
Chain of Plasmodium falciparum protein kinase 6 (PK6, PF3D7_1337100) (Q8IDW1 1-305): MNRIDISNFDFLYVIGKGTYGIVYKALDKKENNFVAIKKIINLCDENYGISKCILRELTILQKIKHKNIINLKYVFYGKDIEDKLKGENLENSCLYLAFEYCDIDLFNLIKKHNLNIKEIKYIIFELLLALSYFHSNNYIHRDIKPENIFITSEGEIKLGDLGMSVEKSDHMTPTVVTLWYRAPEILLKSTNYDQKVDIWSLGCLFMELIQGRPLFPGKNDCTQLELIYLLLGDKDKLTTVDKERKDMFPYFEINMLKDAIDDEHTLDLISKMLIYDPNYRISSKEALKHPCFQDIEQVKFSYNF
Chain of L-lactate dehydrogenase (Plasmodium falciparum (isolate CDC / Honduras)) (Q27743 whole entry, looked up): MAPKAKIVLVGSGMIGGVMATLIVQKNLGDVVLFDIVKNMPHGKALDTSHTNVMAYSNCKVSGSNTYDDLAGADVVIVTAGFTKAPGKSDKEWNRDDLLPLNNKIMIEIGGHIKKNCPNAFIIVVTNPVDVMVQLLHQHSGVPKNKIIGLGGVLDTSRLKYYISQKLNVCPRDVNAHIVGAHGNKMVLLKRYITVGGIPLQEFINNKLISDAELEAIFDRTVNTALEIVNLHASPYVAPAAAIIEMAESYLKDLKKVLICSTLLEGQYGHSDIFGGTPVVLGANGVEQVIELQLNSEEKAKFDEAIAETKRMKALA

For the compound `Cc1cc(N2CCC(NS(=O)(=O)c3cccc4cccnc34)CC2)nc(Nc2cccc(C#N)c2)n1`, the results for the growth inhibition in assay [1] and in assay [4] were 87% (active) and 98% (active), respectively. Further, the inhibition is 12% in assay [2] and -3% in assay [3]. Besides, the outcome in assay [5], in assay [6], in assay [7] and in assay [8] was inactive.
As for `Cc1c(CNCCCNc2cc(=O)c3ccccc3[nH]2)sc(C(F)=C(F)F)c1Br`, the growth inhibition in assay [1] was 18%; in assay [4] it was 94% (active). The inhibition in assay [2] was 7%; in assay [3], -2%. The outcome in assay [5], in assay [6], in assay [7] and in assay [8] was inactive.
`CCOc1ccc(-c2nonc2NC(=O)c2ccccc2)cc1OCC`: the figures for the growth inhibition in assay [1] and in assay [4] were 100% (active) and 99% (active), respectively. In addition, the figures for the inhibition in assay [2] and in assay [3] were 6% and 4%, respectively. Further, the outcome in assay [5], in assay [6], in assay [7] and in assay [8] was inactive.
For the compound `Cc1cc(OCCCN=C(N)c2ccc3ccccc3c2)c(C(C)C)cc1Cl`, the growth inhibition in assay [1] was 10%; in assay [4] it was 95% (active). Also, the inhibition in assay [2] is 89% (active); in assay [3] it was 2%. Moreover, the outcome in assay [5], in assay [6], in assay [7] and in assay [8] was inactive.
Turning to `NC(=Nc1nc(-c2ccccn2)cc2ccccc12)c1cccc(Cl)c1`, the growth inhibition in assay [1] was 99% (active); in assay [4], 101% (active). The results for the inhibition in assay [2] and in assay [3] were 54% (active) and 0%, respectively. Moreover, the outcome in assay [5], in assay [6], in assay [7] and in assay [8] was inactive.
As to `Cc1ccc(-n2nc(-c3ccccc3)c3cc(C(=O)NCCN)sc32)cc1`, the growth inhibition in assay [1] was 43%; in assay [4], 92% (active). The inhibition in assay [2] is 28%; in assay [3], 2%. The outcome in assay [5], in assay [6], in assay [7] and in assay [8] was inactive.
As to `Cc1ccc(S(=O)(=O)N2CCCN(C(=O)c3cc(-c4ccccc4)n[nH]3)CC2)cc1`, the growth inhibition was 93% (active) in assay [1] and 96% (active) in assay [4]. The inhibition in assay [2] is 11%; in assay [3] it was -2%. For the same compound, the result in assay [5], in assay [6], in assay [7] and in assay [8] was inactive.
Take `O=C(Cc1ccccc1)NC(Nc1ccc([N+](=O)[O-])cc1)C(Cl)(Cl)Cl` (stereo not given): the growth inhibition in assay [1] was 100% (active); in assay [4], 99% (active). Moreover, the inhibition in assay [2] was 21%; in assay [3], 1%. For the same compound, the result in assay [5], in assay [6], in assay [7] and in assay [8] was inactive.
Turning to `CCCCNc1nc(NCCCC)c2c(C)c(Cc3ccccc3)c(NCCCC)nc2n1`, the growth inhibition in assay [1] was 84% (active); in assay [4], 95% (active). The inhibition was 69% (active) in assay [2] and -10% in assay [3]. The result in assay [5], in assay [6], in assay [7] and in assay [8] was inactive.
In the case of `CCCCCc1ccc(N2C(N)=NC(N)=NC2(C)C)cc1`, the growth inhibition was 1% in assay [1] and 95% (active) in assay [4]. Also, the inhibition in assay [2] was 59% (active); in assay [3], -6%. For the same compound, the result in assay [5], in assay [6], in assay [7] and in assay [8] was inactive.
Take `COc1ccc(-c2cc(C(=O)N[C@@H](CC3CCCCC3)C(=O)NCCN3CCCC3)ccc2O)cc1`: the growth inhibition was 12% in assay [1] and 90% (active) in assay [4]. Further, the inhibition in assay [2] is 12%; in assay [3], 2%. For the same compound, the outcome in assay [5], in assay [6], in assay [7] and in assay [8] was inactive.
`COCCCN=C(N)c1ccc(NC(=O)c2ccc(C(=O)Nc3ccc(C(N)=NCCCOC)cc3)cc2)cc1`: the growth inhibition in assay [1] is 99% (active); in assay [4] it was 100% (active). In addition, the inhibition in assay [2] was 33%; in assay [3], -2%. Moreover, the outcome in assay [5], in assay [6], in assay [7] and in assay [8] was inactive.
`CCC(C)NCC(O)(c1ccc(Cl)cc1)c1ccc(Cl)cc1` (stereo not given): the growth inhibition in assay [1] was 76% (active); in assay [4], 95% (active). Moreover, the inhibition in assay [2] was 5%; in assay [3], 0%. The outcome in assay [5], in assay [6], in assay [7] and in assay [8] was inactive.
Regarding `COc1ccc(C(=O)C2CCN(CCCCNC(=O)c3ccc(NC(=O)c4ccc(Cl)cc4)cc3)CC2)c(OC)c1`, the growth inhibition in assay [1] was 13%; in assay [4] it was 98% (active). In addition, the inhibition in assay [2] is 47%; in assay [3] it was 4%. The result in assay [5], in assay [6], in assay [7] and in assay [8] was inactive.
Consider `COc1cc2nc(Nc3ccc(Oc4ccccc4)cc3)nc(Nc3ccc(Oc4ccccc4)cc3)c2cc1OC`, for which the growth inhibition in assay [1] was 45%; in assay [4], 95% (active). Besides, the inhibition in assay [2] was 5%; in assay [3] it was 6%. Further, the outcome in assay [5], in assay [6], in assay [7] and in assay [8] was inactive.
For `Cc1nc2nc(N)nc(N)c2c(C)c1Cc1cccc(C#N)c1`, the growth inhibition in assay [1] is 1%; in assay [4], 97% (active). The inhibition was 64% (active) in assay [2] and 1% in assay [3]. For the same compound, the outcome in assay [5], in assay [6], in assay [7] and in assay [8] was inactive.
`Cc1cccc(Nc2nccc(Nc3cccc(C(=O)NCCN4CCOCC4)c3)n2)c1`: the growth inhibition in assay [1] is 11%; in assay [4], 91% (active). For the same compound, the inhibition in assay [2] is 10%; in assay [3], -2%. For the same compound, the result in assay [5], in assay [6], in assay [7] and in assay [8] was inactive.
As for `COc1ccc(CCCN2C(=O)C(c3ccccc3)(c3ccccc3)N=C2N)cc1`, the growth inhibition in assay [1] is 76% (active); in assay [4], 94% (active). Moreover, the results for the inhibition in assay [2] and in assay [3] were 21% and 5%, respectively. Besides, the result in assay [5], in assay [6], in assay [7] and in assay [8] was inactive.
For `CN(/N=C/c1ccc(Cl)cc1)c1nc(NCCc2ccc(O)cc2)nc(N2CCNCC2)n1`, the growth inhibition in assay [1] was 97% (active); in assay [4], 101% (active). The inhibition was 10% in assay [2] and 4% in assay [3]. The outcome in assay [5], in assay [6], in assay [7] and in assay [8] was inactive.
As to `Oc1ccc(Nc2nc(NCc3ccco3)c3ccccc3n2)cc1`, the results for the growth inhibition in assay [1] and in assay [4] were 78% (active) and 101% (active), respectively. The results for the inhibition in assay [2] and in assay [3] were 7% and -3%, respectively. For the same compound, the outcome in assay [5], in assay [6], in assay [7] and in assay [8] was inactive.

By inhibition is commonly meant the relative decrease from the control value, in per cent.
